SKKanGAS inh: S. pyogenes SKKanGAS growth inhibitors in kanamycin, primary screen, streptokinase expression inhibitor project, SKKanGAS strain, BacTiter-Glo luminescence; inhibition, % at 7.5 µM; 6 h; actives 1.3% (n = 300,000); AID 1662, 2009;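 active = mean replicate score, as percent of positive control median, at least 50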;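 note: strain carries kanamycin resistance gene driven by streptokinase promoter and grows in 40 µg/ml kanamycin; loss of luminescence reflects streptokinase promoter inhibition or plain growth inhibition; 0% = median of DMSO wells and 100% = positive control at its reference dose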
CSC inhib: cancer stem cell viability inhibitors, primary screen, luminescence; cancer stem cell-like cells viability; actives 1.1% (n = 300,000); inhibition, % at 7.5 µM; AID 2717, 2010; in the data active = inhibition above about 75%; tested in HMLE shEcad cells
Mdm2-MdmX inh: inhibitors of human Mdm2-MdmX association, primary screen, cell-based, luminescence, split luciferase, SaOS-2, uHTS; Protein Mdm4 (Homo sapiens) + E3 ubiquitin-protein ligase Mdm2 (Homo sapiens), …; SaOS-2 split-luciferase Mdm2/MdmX complementation; inhibition, % at 8 µM; actives 3% (n = 330,000); AID 485346, 2010;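 active = inhibition of at least 50% at 8 µM in the primary screen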
Target sequence (O15151 whole entry, looked up): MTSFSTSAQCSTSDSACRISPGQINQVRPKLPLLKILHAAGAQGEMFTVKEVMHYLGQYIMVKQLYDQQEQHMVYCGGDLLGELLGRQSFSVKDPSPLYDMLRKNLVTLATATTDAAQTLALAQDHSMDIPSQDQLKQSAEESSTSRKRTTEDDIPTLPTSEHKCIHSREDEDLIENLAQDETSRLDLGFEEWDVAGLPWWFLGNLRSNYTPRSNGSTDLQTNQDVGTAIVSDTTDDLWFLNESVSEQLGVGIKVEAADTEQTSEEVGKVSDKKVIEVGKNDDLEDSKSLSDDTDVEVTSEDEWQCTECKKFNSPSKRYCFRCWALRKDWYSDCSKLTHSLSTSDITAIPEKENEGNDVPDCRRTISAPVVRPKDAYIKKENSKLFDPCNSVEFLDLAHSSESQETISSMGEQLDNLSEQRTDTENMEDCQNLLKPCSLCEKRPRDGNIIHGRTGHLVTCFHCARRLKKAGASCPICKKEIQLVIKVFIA
Target sequence (Q00987 whole entry, looked up): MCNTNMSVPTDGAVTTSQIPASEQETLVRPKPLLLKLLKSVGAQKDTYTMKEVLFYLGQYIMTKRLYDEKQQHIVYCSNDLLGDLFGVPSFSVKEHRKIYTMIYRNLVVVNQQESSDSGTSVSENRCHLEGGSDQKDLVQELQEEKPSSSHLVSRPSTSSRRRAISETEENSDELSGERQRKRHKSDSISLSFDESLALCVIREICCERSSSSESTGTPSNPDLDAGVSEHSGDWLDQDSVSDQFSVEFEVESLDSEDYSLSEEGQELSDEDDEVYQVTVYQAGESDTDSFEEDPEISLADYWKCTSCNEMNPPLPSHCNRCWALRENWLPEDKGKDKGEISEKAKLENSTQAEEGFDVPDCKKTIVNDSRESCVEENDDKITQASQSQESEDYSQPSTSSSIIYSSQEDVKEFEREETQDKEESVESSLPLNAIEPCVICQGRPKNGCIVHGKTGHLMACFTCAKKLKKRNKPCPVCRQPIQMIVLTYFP
MPTP block: mitochondrial permeability transition pore inhibitors, primary screen, biochemical, isolated mouse mitochondria, absorbance | Ca2+ swelling absorbance, 30 min | inhibition, % at 10 µM | actives 1.4% (n = 360,000);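 active = inhibition of 50% or more, scaled per plate between neutral and stimulator controls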;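 note: 0% = DMSO wells given calcium and 100% = 1 mM EGTA wells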
Beta cell apopt: inhibitors of cytokine-induced beta cell apoptosis, primary screen, luminescence; INS-1E cytokine-induced death, ATP luminescence, 48 h; percent of positive-control rescue, neutral wells zero; protection from apoptosis, % (test concentration not listed); actives 0.8% (n = 300,000);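 active = Every replicate reaches about 75%, or at least half do and their mean reaches it too, limit read from the data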;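 note: 0% = cytokine-treated negative control wells and 100% = positive control rescue; higher means more ATP so stronger rescue from cytokine killing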
NR3A LBD binder: binders of NR3A ligand-binding domain, primary screen, biophysical, differential scanning fluorimetry, uHTS; Glutamate receptor ionotropic, NMDA 3A (GRIN3A) ligand-binding domain; NR3A LBD differential scanning fluorimetry, Tm shift; 0% = protein alone, 100% = glycine-bound protein; actives 2.5% (n = 340,000); Tm shift relative to glycine control, % at 25 µM;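 active = melting temperature shift of at least 10% of the positive control shift, at one fixed dose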
* hit, by the source's call; ? = inconclusive; . = no result shown. Shown are actives, neighbours in structure and some others; about 6.9% of the full set was active somewhere.

SMILES	SKKanGAS inh	CSC inhib	Mdm2-MdmX inh	MPTP block	Beta cell apopt	NR3A LBD binder
CCOC(=O)c1ccc(Nc2ccc(-c3ccc(OC)c(OC)c3)nn2)cc1	-3.9	5.8	11.5	-0.3	22.3	26.1*
COc1cc(OC)c(C(=O)OCC(=O)NC23CC4CC(CC(C4)C2)C3)cc1OC	.	44.5	-3.0	-1.3	6.3	2.5
CCC/C(=N\NC(=O)CNC(=O)/C=C/c1ccco1)c1ccccc1	30.3	2.8	22.8	-4.5	-5.0	10.0*
C/C(=N\N=C1\NC(=O)C(CC(=O)Nc2ccc(C)c(Cl)c2)S1)C(C)(C)C (centres undefined)	14.3	-15.9	32.1	3.3	17.8	19.5*
Cc1ccc(C(=O)Nc2nc(COc3ccccc3)cs2)s1	4.0	26.3	0.9	4.1	-1.0	29.4*
COc1ccc(C(=O)Nc2nc(-c3cccs3)cs2)cc1	6.0	13.0	-64.7	0.2	-4.6	15.8*
COc1ccc(-c2csc(-c3ccc(O)cc3)n2)cc1	17.7	89.9*	-25.6	10.1	6.2	23.8*
Cc1cc(C(=O)Nc2ccc(OCc3ccccc3)cc2)c(C)o1	9.3	.	-36.7	0.4	22.4	18.7*
O=C(N/C(=C/c1cccc([N+](=O)[O-])c1)C(=O)N1CCCCC1)c1cccs1	-2.9	-8.4	-22.0	4.0	-5.0	3.7
O=C(Nc1cccc(S(=O)(=O)N2CCOCC2)c1)c1ccc(Cl)c([N+](=O)[O-])c1	-12.4	-5.4	7.4	2.1	-7.6	-0.4
O=C(CCc1ccccc1)NC(c1cccs1)c1cc(Cl)c2cccnc2c1O (centres undefined)	66.8*	.	.	10.3	.	-4.7
Cc1cccc(-c2oc3ccccc3c2C#CCCCCO)c1	75.7*	100.9*	30.2	1.0	-1.4	-3.0
COC(=O)c1c(NC(=O)CCNCc2ccco2)sc2c1CCC2	-11.0	10.1	19.5	1.3	-13.8	-0.2
CC(=O)Nc1cccc(NC(=O)CSc2nccn2Cc2ccco2)c1	-11.9	9.8	2.7	-0.3	5.8	14.4*
OCCNc1nc(Nc2cc(Cl)ccc2OC2CCCC2)nc(N2CCCC2)n1	67.5*	60.2	48.8	1.0	-2.9	-4.1
CCOc1ccc(-c2cc(C(=O)OC)nc3c2c(=O)n(C)c(=O)n3C)cc1	93.4*	6.4	46.0	1.1	-1.5	0.7
CC(=O)c1cn(CCOc2ccc(F)cc2)c2ccccc12	1.9	27.4	25.9	17.9	16.7	2.0
NC(=O)C1CCN(c2nc(-c3cccs3)cs2)CC1	.	6.6	-89.1	1.0	-2.1	-22.7
CCOc1ccc(-n2cc(-c3ccccc3)c3c(=S)nc[nH]c32)cc1	76.8*	31.9	28.4	0.4	11.7	-8.6
CCC(CC)C(=O)OCC(=O)C1(O)CCC2C3CCC4=CC(=O)CCC4(C)C3C(O)CC21C (centres undefined)	.	.	.	-1.9	.	2.0
O=C(NCc1ccccn1)C(=O)Nc1nc(C23CC4CC(CC(C4)C2)C3)cs1	75.3*	25.2	30.7	2.0	38.8	0.5
O=C(c1cccc2nccnc12)N1CCCC(Nc2ccc(F)c(F)c2)C1 (centres undefined)	-0.6	-0.7	-6.7	-1.4	-0.7	0.3
COC(=O)c1cc2c(N)c(C(=O)c3ccccc3)sc2nc1C(OC)OC	1.4	-6.8	-28.0	2.5	2.4	-1.0
CC/C(=N\Nc1ccc([N+](=O)[O-])cc1[N+](=O)[O-])c1ccc(O)cc1	-0.3	16.2	47.1	1.4	6.0	18.4*
Cc1[nH]nc2c1C(c1ccc(-c3ccc(Cl)cc3)o1)C(C#N)=C(N)O2 (centres undefined)	-0.9	?	25.2	5.2	.	14.4*
CC(C)(O)C#Cc1ccc(C(=O)N2CCN(c3ccc(Cl)cc3)CC2)cc1	2.7	-1.6	-15.3	0.2	-4.1	0.3
Cc1c2ccccc2nc2ccccc12	8.8	17.4	26.6	9.0	-10.8	0.9
O=C(Nc1ccc(S(=O)(=O)N2CCCC2)cc1)c1ccc([N+](=O)[O-])cc1	-2.7	-5.3	19.4	-1.5	1.0	26.6*
CCOC(=O)C1=C(C)NC2=C(C(=O)c3ccccc32)C1c1ccc([N+](=O)[O-])o1 (centres undefined)	56.6*	3.8	5.0	26.5	-12.3	-5.4
